Data reported in PubChem BioAssay AID651725 (National Center for Advancing Translational Sciences (NCATS), 2012).
The whole screen tested about 360,000 compounds, of which about 2,000 (0.56%) were called active. About 2% were inconclusive and are not listed. This excerpt belongs to a sample that is enriched for actives. A number with no mark means an inactive call. Cut-off read from the data, not from the text of the source: active = activity change below about -65%; inconclusive = mostly about -30% to -63%; inactive = weaker than that.

Biological target: Homeobox protein SIX1 (Homo sapiens) + Protein phosphatase EYA2 (Homo sapiens) (UniProt Q15475+O00167)
Assay: qHTS Assay for Inhibitors of the Six1/Eya2 Interaction
Conditions: AlphaScreen GST-Six1/His-Eya2 binding, biochemical; stronger effect = lower value
Summary of the method: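 Homogeneous AlphaScreen proximity assay pairing GST-Six1 with His-tagged Eya2 (added as 5X mix: 250 nM and 500 nM) in 50 mM Tris pH 8.0, 300 mM NaCl, 1 mM TCEP. Glutathione donor and nickel acceptor beads; 1 h, 37 °C, dark.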
% is set by controls: 0 for no effect and ±100 for the full control effect.

Chain of Homeobox protein SIX1 (Homo sapiens) + Protein phosphatase EYA2 (Homo sapiens) (O00167 whole entry, looked up): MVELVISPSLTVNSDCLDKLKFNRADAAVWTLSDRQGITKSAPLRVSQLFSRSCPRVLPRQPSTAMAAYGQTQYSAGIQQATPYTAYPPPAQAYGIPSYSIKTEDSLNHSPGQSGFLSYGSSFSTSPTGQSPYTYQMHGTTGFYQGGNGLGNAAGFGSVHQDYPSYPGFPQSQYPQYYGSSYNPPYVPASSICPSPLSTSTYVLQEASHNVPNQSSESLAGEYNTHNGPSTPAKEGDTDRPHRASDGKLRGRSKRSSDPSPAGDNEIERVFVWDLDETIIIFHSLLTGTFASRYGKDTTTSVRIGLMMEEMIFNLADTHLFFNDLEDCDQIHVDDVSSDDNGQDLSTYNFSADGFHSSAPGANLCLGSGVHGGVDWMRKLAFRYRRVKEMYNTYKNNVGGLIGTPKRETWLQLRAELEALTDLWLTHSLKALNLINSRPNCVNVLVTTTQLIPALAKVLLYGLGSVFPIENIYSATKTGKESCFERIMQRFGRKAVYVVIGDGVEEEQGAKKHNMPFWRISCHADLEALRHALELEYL
Chain of Homeobox protein SIX1 (Homo sapiens) + Protein phosphatase EYA2 (Homo sapiens) (Q15475 whole entry, looked up): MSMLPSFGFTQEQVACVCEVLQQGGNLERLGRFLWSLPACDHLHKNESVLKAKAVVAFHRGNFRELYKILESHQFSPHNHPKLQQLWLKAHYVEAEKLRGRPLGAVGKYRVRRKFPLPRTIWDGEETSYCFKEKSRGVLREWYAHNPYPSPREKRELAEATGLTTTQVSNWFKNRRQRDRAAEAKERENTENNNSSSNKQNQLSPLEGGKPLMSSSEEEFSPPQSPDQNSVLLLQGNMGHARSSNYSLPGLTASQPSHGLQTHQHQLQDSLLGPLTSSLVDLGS

| Structure (SMILES) | activity change |
| --- | --- |
| Cc1cccc(NC(=O)c2cccc(S(=O)(=O)N3CCCC3)c2)n1 | -10.7% |
| CN(Cc1ccccc1)C(=O)[C@@H]1CCCN1C(=O)[C@@H]1CCCN1C(=O)c1c(F)cccc1F | 7.39% |
| O=C(NCCCn1ccnc1)C(=O)NCC1OCCN1S(=O)(=O)c1cc(F)ccc1F (centres undefined) | -72.2% (active) |
| COc1ccc(N(CCC#N)S(=O)(=O)c2ccc(Cl)cc2)cc1 | 3.78% |
| COc1cccc(/C=N/Nc2ncc(C(F)(F)F)cc2Cl)c1O | -91.7% (active) |
| CCCCCCCCN1C(=O)[C@H](CC(=O)NCc2cccc3ccccc23)C[C@@]2(C(=O)OC)CCCCC=C12 | 0.0747% |
| Cc1cc(F)ccc1S(=O)(=O)N1CCCOC1CNC(=O)C(=O)NCCC1=CCCCC1 (centres undefined) | 6.61% |
| COC(=O)c1ccc2nc(-c3ccccc3)c(Cc3ccc(OC)cc3C)n2c1 | 0.0747% |
| Cc1ccc(-n2c(SCC(=O)NCCC3=CCCCC3)nc3n[nH]c(C)c3c2=N)cc1Cl | -17.6% |
| Cc1cccn2c(=O)c3cc(C(=O)NCCN4CCOCC4)c(=N)n(Cc4cccnc4)c3nc12 | -20.8% |
| COc1cc(CC(=O)N2CCC(n3nccc3NC(=O)C3CC3)CC2)cc(OC)c1OC | -0.446% |
| COc1cc(/C=C/CO)cc(OC)c1O[C@@H]1O[C@H](CO)[C@@H](O)[C@H](O)[C@H]1O | 5% |
| CCN(CC)CCNCC(=O)Nc1ccc(Oc2ccccc2)cc1 | -5.73% |
| O=C(Oc1cccc(C(=S)N2CCOCC2)c1)c1cccc(Cl)c1 | -18.4% |
| O=C(O)c1ccc2c3c(cccc13)C(=O)N(OS(=O)(=O)c1ccccc1)C2=O | -77.1% (active) |
| O=C(CCCO)N/N=C/c1cc(Br)ccc1O | -68.6% (active) |
| CCCCOCCCNC(=O)C[C@@H]1C[C@@]2(C(=O)OC)CCCCC=C2N(CCC2=CCCCC2)C1=O | -2.51% |
| Cc1cccc(-n2cnc(C(=O)Nc3cccnc3)c2)n1 | 26.5% |
| CCOc1ccc(N/C(N)=N/c2nc(C)c(C)c(=O)[nH]2)cc1 | 1.12% |
| OCCC#Cc1ccc(N2C(c3ccsc3)=Cc3ccc(F)cc3C2c2c[nH]c3ccccc23)cc1 (centres undefined) | -7.53% |
| Cc1cc(OC(=O)c2ccc(Cl)cc2)cc(=O)n1C | -92.4% (active) |
| CCCOc1ccc(Cc2c(O)nc(N)[nH]c2=O)cc1C | -5.12% |
| Cc1[nH]nc(SCC(=O)NCC(C)C)c1[N+](=O)[O-] | 3.57% |

| Structure (SMILES) | activity change |
| --- | --- |
| CCC1OC(C2CC2)CC2=C1C(=O)OC(C)(C)O2 (centres undefined) | -0.697% |
| COC(=O)[C@@]12C[C@@H](CC(=O)NCc3cccc(C(F)(F)F)c3)C(=O)N(Cc3ccco3)C1=CCC(C)(C)C2 | -8.64% |
| Oc1ccc2nc(Cc3ccccc3)[nH]c2c1 | -2.17% |
| CC1(C(=O)Nc2ccc3c(c2)OCCO3)CN(S(C)(=O)=O)CC(=O)N1Cc1cccc(F)c1 (centres undefined) | 6.88% |
| O=C(c1ncn2c1c(=O)[nH]c1ccccc12)N1CCc2ccccc2C1 | -3.9% |
| COc1ccc(NC(=O)CSc2ccc(-c3ccco3)nn2)c(OC)c1 | -14.2% |
| O=C(CCN1C(=O)C2C3C=CC(C3)C2C1=O)Nc1ccccc1F (centres undefined) | 2.72% |
| Cn1c(N)c(C(=O)COC(=O)c2ccc3ccccc3c2)c(=O)n(C)c1=O | -0.607% |
| CCNC(=S)N1CCN(c2ncccn2)CC1 | 1.47% |
| COc1ccc(NC(=O)C2(C)Cc3c(-c4cccc(NC(C)=O)c4)ccnc3O2)cc1OC (centres undefined) | -4.36% |
| CC(=O)c1cc(CN2CCC(n3nccc3NC(=O)c3ccccc3Cl)CC2)cs1 | -1.64% |
| Cc1n[nH]c(=O)nc1N/N=C/c1cccs1 | -90.5% (active) |
| O=C(CN1C(=O)C2C3C=CC(C3)C2C1=O)Nc1nc(-c2ccccn2)cs1 (centres undefined) | -80.4% (active) |
| Cn1cncc1COC(=O)c1ccc(Cl)cc1 | -6.11% |
| Cc1ccc(S(=O)(=O)C2C(=O)NC3(C)CC2c2ccccc2O3)cc1 (centres undefined) | 6.28% |
| CC(C)OC(=O)CC(=O)CC(O)c1cccc([N+](=O)[O-])c1 (centres undefined) | -3.63% |
| CC(C)c1ccc(Cc2nnc(NCCCO)[nH]c2=O)cc1 | 4.24% |
| Oc1ccc(Br)cc1/C=N/Nc1ccccn1 | -77.2% (active) |
| COc1ccc(Cc2nnc(SC)[nH]c2=O)cc1 | 0.132% |
| Nc1ncnc2c1ncn2[C@@H]1O[C@H](CNCc2cccn2-c2nccs2)[C@@H](O)[C@H]1O | 0.147% |
| CC(C)c1cc(Cn2c3ccccc3c(=O)n2C(C)Cn2cc(C3CC3)nn2)on1 (centres undefined) | 4.06% |
| Nc1nnnn1/N=C/c1cc([N+](=O)[O-])ccc1O | -65.9% (active) |
| O=C(COC(=O)Cc1ccc(Br)cc1)Nc1c(F)c(F)c(F)c(F)c1F | 1.31% |

| Structure (SMILES) | activity change |
| --- | --- |
| CCOc1cc(N2CCOCC2)c(OCC)cc1NC(=O)COC(=O)[C@H](Cc1c[nH]c2ccccc12)NC(C)=O | 0.0588% |
| CCCCn1nnnc1C1(C)CCC(=O)N1Cc1ccc(OC)c(OC)c1 (centres undefined) | -14.1% |
| C=CCOc1ccccc1/C=N/NC(=O)Cc1ccccc1 | -1.77% |
| COC(=O)[C@@]12C[C@@H](CC(=O)N3CCCCC3)C(=O)N(Cc3ccc4c(c3)OCO4)C1=CCC(C)(C)C2 | -15.9% |
| Cc1nc2ccccc2nc1N/N=C/c1ccc(O)cc1O | -69.1% (active) |
| COc1ccc(Nc2nc(-c3cccnc3)nc3ccccc23)cn1 | -65.3% (active) |
| COCCCn1cc(CN2CC(N(C)C)CS2(=O)=O)nn1 (centres undefined) | 15.9% |
| Cc1c(C=O)n(C)n(-c2ccccc2)c1=O | 15.7% |
| Cc1ccc2c(c1)c1ncnc(N3CCc4ccccc4C3)c1n2C | -7.75% |
| Fc1ccccc1Cc1ccc(Cl)nn1 | 4.04% |
| O=C(NCCN1C(=O)C2C3C=CC(C3)C2C1=O)Nc1ccccn1 (centres undefined) | 2.02% |
| CC1(C(=O)Nc2ccc3c(c2)OCCO3)CSCC(=O)N1CCOc1ccccc1 (centres undefined) | -5.39% |
| CC(=O)C[C@@H]1OC[C@H](CO)N1S(=O)(=O)c1ccc(C)cc1 | 7.41% |
| COc1ccc(CC(=O)N/N=C(\C)c2ccccn2)cc1 | -85.5% (active) |
| Cc1ccc(-c2nc3c(Cl)cc(C(F)(F)F)cn3c2Cc2cccc(Cl)c2)cc1 | 1.53% |
| COc1ccc(-n2c(O)c(C=NCC(c3ccco3)N3CCCC3)c3ccccc3c2=O)cc1OC (centres undefined) | -13% |
| O=C(C[C@H]1CC[C@@H](NC(=O)c2ccncc2)[C@@H](CO)O1)NCC1CC1 | 8.47% |
| Cc1nc(CN(C)C(=O)CC2C(=O)NCCN2Cc2ccc(F)cc2)cs1 (centres undefined) | 6.54% |
| CC(C)(C)OC(=O)NCCCCCNC(=O)c1nc[nH]c1C(=O)NCc1ccccc1 | -0.665% |
| CSCCC(C(=O)NC(C)(C)C)n1c(-c2ccccc2)nc2ccccc21 (centres undefined) | 7.41% |
| CCOC(=O)c1nc(Nc2ccc(C(=O)OC)cc2)c2ccccc2n1 | -84.8% (active) |
| CC1CCN(S(=O)(=O)c2nnc(NC(=O)COc3ccccc3F)s2)CC1 | 3.54% |
| COc1cc(C=C(OC(C)=O)c2ccc3c(c2)OCO3)cc(OC)c1OC | -21% |

| Structure (SMILES) | activity change |
| --- | --- |
| CCCCNC(=O)C[C@@H]1C[C@@]2(C(=O)OC)CC(C)(C)CC=C2N(Cc2ccco2)C1=O | -8.69% |
| O=C(/C=C/[C@H]1O[C@@H](n2cnc3c(NC(=O)c4ccccc4)ncnc32)[C@H](O)[C@@H]1O)NCc1ccccc1 | -0.266% |
| COc1cccc(-c2ccc3c(c2)S(=O)(=O)c2cccc(C(=O)O)c2C3=O)c1OC | -5.18% |
| Cc1cc(=O)oc2cc(OCC(=O)N3CCN(c4ccc(F)cc4)CC3)c(Cl)cc12 | 3.08% |
| COc1ccc(NC(=O)C/C(C)=N/NC(=O)c2cnccn2)cc1Cl | -8.49% |
| Cc1nc(N=C(N)N)nc2c(C)cccc12 | -72.7% (active) |
| Cc1ccc(CNC(=O)C2CCN(S(=O)(=O)c3ccc4nc5c(c(C(=O)O)c4c3)CC(C)CC5)CC2)cc1 (centres undefined) | -65.1% (active) |
| O=C1COc2ccc(S(=O)(=O)NCCc3ccc(Cl)cc3)cc2N1 | 6.96% |
| CCN(CC)C(=O)CSc1nc2ccccc2o1 | 6.18% |
| C/C(=N\Nc1cccc(C(=O)O)c1)c1ccc2c(c1)Nc1ccccc1S2 | -18.9% |
| O=S(=O)(NCCc1ccc(F)cc1)c1cccc2cccnc12 | -7.51% |
| CNc1[nH]ncc1[N+](=O)[O-] | -66.5% (active) |
| CCc1ccc(-c2cc(C)no2)cc1S(=O)(=O)NCCc1ccc(S(N)(=O)=O)cc1 | -4.17% |
| O=C(Nc1ccc(F)cc1)C(CCc1ccccc1)N1CCN(CC(=O)N2CCCC2)CC1 (centres undefined) | 1.59% |
| CCC(CC)C(C(=O)NC1CCCC1)N1CCN(c2cc(C)nc3ccccc23)CC1 (centres undefined) | 0.151% |
| O=C1NC[C@H](CCCCN2CCN(CCc3ccccc3)C(=O)C2=O)N(CC2CCCCC2)C1=O | -4.53% |
| COc1ccccc1C(=O)NCCC(=O)N(C)Cc1cccnc1 | 6.46% |
| CCOC(=O)[C@]12CCCC=C1N(CCC1=CCCCC1)C(=O)[C@H](CC(=O)N1CCN(C(=O)c3ccco3)CC1)C2 | -5.37% |
| COc1ccc(/C=N/N(C)C2=NS(=O)(=O)c3ccccc32)cc1OC | -67.9% (active) |
| COc1cc(C(=O)Nc2ncccc2C)ccc1OCC(=O)N1CCOCC1 | 7.15% |
